# Screening results deposited in PubChem by several laboratories.
# Rows were chosen to be rich in hits. Some 3.6% of all compounds tested hit in one or more screens of this group.
# Wnt act: activators of Wnt/beta-catenin signaling; AID 743398; Wnt/beta-catenin reporter cell assay, activator, plate reader; activation, % at 9.35 µM; 300,000 compounds, 1.2% hits; in the data active = activation above about 30%, passing the limit was not always enough; inconclusive = no clear call, values can overlap the other calls;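 also: 0% = neutral control wells and 100% = positive control wells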
# esBAF inh: blocks esBAF chromatin remodeling in mouse ES cells; Bmi1-luciferase knock-in reporter, 24 h; 100% = twice the neutral-well signal; reporter increase, % at 12.5 µM; 350,000 compounds, 2% hits; in the data active = activation above about 40%; inconclusive = no clear call, values can overlap the other calls;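 also: 0% = median of the plate's neutral control wells and 100% = double that signal; a rise in the Bmi1 reporter signal indicates esBAF inhibition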
# A3A deaminase: blocks human APOBEC3A ssDNA deamination; P31941; recombinant A3A, FAM/TAMRA ssDNA deamination fluorescence; inhibition, % at 20 µM; 330,000 compounds, 0.41% hits; AID 493011;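 active = at least 40% inhibition at 20 µM here, with at most 30% in a related deaminase screen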;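 also: plate controls were A3A with DMSO for no effect and wells lacking A3A enzyme for full effect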
# Target sequence (P31941 whole entry, looked up): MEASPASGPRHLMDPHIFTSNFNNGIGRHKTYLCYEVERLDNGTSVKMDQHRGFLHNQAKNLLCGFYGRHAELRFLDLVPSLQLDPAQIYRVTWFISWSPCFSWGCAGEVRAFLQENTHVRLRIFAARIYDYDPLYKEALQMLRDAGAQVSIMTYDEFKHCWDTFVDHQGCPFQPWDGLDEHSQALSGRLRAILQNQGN
# A3G deaminase: inhibitors of human APOBEC3G DNA deaminase. Q9HC16. recombinant A3G, ssDNA deamination FAM/TAMRA fluorescence. inhibition, % at 20 µM. 330,000 compounds, 0.28% hits. AID 493012;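 active = inhibition of at least 40% at 20 µM, with no more than 30% in the related APOBEC3A deaminase screen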;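 also: plate controls were DMSO wells with A3G for no effect and wells lacking A3G enzyme for full effect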
# Target sequence (Q9HC16 whole entry, looked up): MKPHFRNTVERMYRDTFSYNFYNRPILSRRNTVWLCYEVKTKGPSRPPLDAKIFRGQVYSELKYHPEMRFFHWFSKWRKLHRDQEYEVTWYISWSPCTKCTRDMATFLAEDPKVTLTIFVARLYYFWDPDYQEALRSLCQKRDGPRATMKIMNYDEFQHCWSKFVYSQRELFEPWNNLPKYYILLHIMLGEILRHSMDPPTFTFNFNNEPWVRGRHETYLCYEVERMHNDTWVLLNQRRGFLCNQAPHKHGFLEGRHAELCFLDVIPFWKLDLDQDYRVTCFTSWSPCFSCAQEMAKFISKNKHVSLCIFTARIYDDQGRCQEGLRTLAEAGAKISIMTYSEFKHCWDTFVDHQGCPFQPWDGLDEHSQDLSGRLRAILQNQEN
# PHOSPHO1 block: inhibitors of human PHOSPHO1 phosphatase; recombinant PHOSPHO1, absorbance phosphatase assay; 290,000 compounds, 1.1% hits; inhibition, % at 13.3 µM; AID 1565; Q8TCT1; in the data active = inhibition above about 60%
# MITF TRPM1 HTS: MITF TRPM1 promoter activation in melanoma cells; SK-MEL-5 TRPM1-promoter luciferase, 24 h; % of positive control, neutral wells = 0; activation, % at 12.5 µM; 300,000 compounds, 0.75% hits; AID 588334;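 active = mean activation of at least 80% with every replicate also reaching 80%; inconclusive = mean reaches 80% but some replicate falls short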;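 also: 0% = neutral control wells and 100% = parthenolide positive control wells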
# * = called active by the depositor; ? = inconclusive; · = no result shown.
SMILES,Wnt act,esBAF inh,A3A deaminase,A3G deaminase,PHOSPHO1 block,MITF TRPM1 HTS
C[C@@H]1CCCCO[C@H](CN(C)C(=O)CCCN(C)C)[C@@H](C)CN([C@@H](C)CO)C(=O)c2cc(NC(=O)CCCN(C)C)ccc2O1,·,1,·,·,·,·
COc1ccc(NC(=O)N(C)C[C@@H]2OCCCC[C@H](C)Oc3ccc(NC(=O)NC4CCCCC4)cc3C(=O)N([C@@H](C)CO)C[C@@H]2C)cc1,·,2,·,·,·,·
COc1ccc(N2CSC3=C(C#N)C(c4cc(OC)c(OC)cc4OC)CC(=O)N3C2)c(OC)c1 (stereo unspecified),-2,10,34,18,93*,·
CCCCC(=O)NC(=S)NNC(=O)CC#N,·,3,-5,9,95*,-16
Cc1ccc(SCC(=O)Nc2ccc(-c3nc4ccccc4[nH]3)cc2)cc1,-2,61*,0,-5,14,-6
O=C(Nc1ccccc1C(=O)NCc1ccco1)c1ccccc1,·,3,-5,-5,6,-9
C[C@@H]1CN([C@H](C)CO)C(=O)c2cc(NC(=O)CCC(F)(F)F)ccc2O[C@@H]1CN(C)C(=O)Nc1ccc(F)cc1,·,-2,·,·,·,·
COc1ccc(-c2ccc3oc(-c4ccsc4)cc(=O)c3c2)cc1F,7,45*,-1,21,·,50
Cc1ccccc1-c1noc(-c2ccccc2F)n1,-1,67*,2,2,-2,107*
O=C(N/N=C/c1ccc2c(c1)OCO2)c1ccc(Br)o1,43*,·,0,1,6,87*
C[C@@H]1CN([C@@H](C)CO)C(=O)c2cc(NC(=O)Nc3ccc(C(F)(F)F)cc3)ccc2O[C@@H]1CN(C)CC1CC1,·,-7,·,·,·,·
O=C(NCCCN1CCOCC1)C(=O)NCC1OCCCN1S(=O)(=O)c1cc(F)ccc1F (stereo unspecified),1,3,0,-2,75*,15
C[C@@H]1CN([C@H](C)CO)C(=O)c2cc(/C=C/c3ccccc3)cnc2O[C@H]1CN(C)C(=O)Nc1ccc(C(F)(F)F)cc1,·,-3,·,·,·,·
O=Cc1cn(-c2ccccc2)nc1-c1ccc2c(c1)OCCO2,·,50*,3,1,11,72
O=c1[nH]cnc2scc(-c3ccc(-c4ccccc4)cc3)c12,·,24,·,·,12,·
Cc1ccc(C(=O)c2sc3nsc(C)c3c2N)cc1,·,·,-4,-7,98*,47
c1ccc(OCc2nc(-c3cccs3)no2)cc1,·,58*,3,-4,12,108*
CN1CCN(C(=O)C[C@@H]2C[C@H]3c4cc(NC(=O)C5CCOCC5)ccc4O[C@H]3[C@@H](CO)O2)CC1,·,-2,·,·,·,·
COc1cc(OC)cc(C(=O)Nc2ccc(-c3nc4ccccc4o3)cc2)c1,·,14,3,-3,5,-6
Cc1cc(C(=O)COC(=O)c2ccc(O)cc2)c(C)n1CC(F)(F)F,51*,95*,-2,-6,·,·
Cc1csc(SCC(=O)c2cc(C)n(Cc3cccs3)c2C)n1,·,-71,1,-6,91*,-10
COc1ccc2c(n1)Sc1nc3ccccc3nc1N2,40*,23,·,·,3,-8
C[C@H]1CN([C@@H](C)CO)C(=O)c2cccc(NC(=O)NC3CCCCC3)c2O[C@@H]1CN(C)S(=O)(=O)c1cn(C)cn1,·,-2,·,·,·,·
Cn1c(=O)c2c(nc(Oc3ccc(-c4ccccc4)cc3)n2C)n(C)c1=O,-1,48*,-3,-11,-3,5
Cc1ccc(S(=O)(=O)Nc2ccc3c(c2)C(=O)N([C@H](C)CO)C[C@H](C)[C@@H](CN(C)Cc2ccc(C(F)(F)F)cc2)OCCCC[C@H](C)O3)cc1,·,2,·,·,·,·
SMILES,Wnt act,esBAF inh,A3A deaminase,A3G deaminase,PHOSPHO1 block,MITF TRPM1 HTS
CCOC(=O)C(C)On1c(-c2ccc(Cl)cc2)nc2ccc([N+](=O)[O-])cc21 (stereo unspecified),·,·,6,0,102*,58
CCCCc1noc2c1/C(=N\O)CC(c1ccccc1)C2 (stereo unspecified),2,59*,-5,-5,38,56
O=C(C[C@@H]1CC[C@H]2[C@@H](COC[C@@H](O)CN2Cc2ccc(Cl)cc2)O1)NCc1ccccc1Cl,·,3,·,·,·,·
O=C(C[C@H]1CC[C@H](NC(=O)C2CCC2)[C@H](CO)O1)NCC1CC1,·,-1,·,·,·,·
O=C(Nc1ccc(Cl)cc1)c1csc([C@@H]2O[C@H](CO)[C@@H](O)[C@H]2O)n1,2,45*,·,·,·,·
Cc1ccnc(NC(=O)COc2ccc3c(c2)CCC3)c1,-19,53*,2,-2,·,42
C[C@H]1CN([C@@H](C)CO)S(=O)(=O)c2ccc(/C=C/c3ccccc3)cc2O[C@H]1CN(C)C(=O)Nc1cccc(F)c1,·,-8,·,·,·,·
CC(C)(C)C(=O)/C=C/c1ccc(Oc2ccccc2)cc1,33*,34,·,·,20,79
C[C@@H]1CN([C@@H](C)CO)C(=O)c2cc(NC(=O)c3ccncc3)ccc2O[C@@H]1CN(C)Cc1ccc(Cl)c(Cl)c1,·,0,·,·,·,·
O=C(CSc1ncnc2c(-c3ccc(Cl)cc3)nsc12)c1ccccc1,7,5,3,2,73*,-3
Cc1cccc(OCc2nnc(SCC(=O)c3cccs3)n2C)c1C,15,8,-1,-3,76*,8
C[C@H](CO)N1C[C@H](C)[C@@H](CN(C)C(=O)Nc2cccc3ccccc23)OCCCC[C@H](C)Oc2ccc(NC(=O)c3ccncc3)cc2C1=O,·,-5,·,·,·,·
O=C(C1CCCC1)N1[C@@H]2CNc3ccccc3[C@@H]2[C@@H]1CO,·,0,·,·,·,·
CN(Cc1ccc2c(c1)OCCO2)C(=O)CN1C(=O)NC2(CCCCC2)C1=O,0,-2,-3,-7,33,-4
CC(C)C(=O)Nc1ccc2c(c1)C(=O)N(C)[C@H]1CC[C@H](CC(=O)N[C@H](C)c3ccccc3)O[C@H]1CO2,·,7,·,·,·,·
C/C(=N\NC(=O)c1ccc2c(c1)OCO2)c1ccc(O)cc1,6,·,0,-3,2,18
CCNC(=O)C[C@H]1CC[C@@H]2[C@@H](COc3ccc(NC(=O)c4ccc5c(c4)OCO5)cc3C(=O)N2C)O1,·,8,·,·,·,·
COC(=O)N(C)C[C@H]1OCc2ccccc2-c2ccccc2C(=O)N([C@@H](C)CO)C[C@@H]1C,·,-7,·,·,·,·
O=C(NCCc1ccc(Cl)cc1)c1cc2ccccn2n1,10,·,1,-5,32,18
Cn1c(C(=O)NCc2cccs2)cc2oc3ccccc3c21,11,52*,0,-1,7,41
CCC(C)NC(=O)c1cc(-c2ccc(OC)cc2)on1 (stereo unspecified),·,-11,-3,-6,0,101*
Cn1ccnc1SCC(=O)Nc1ccc(Oc2ccccc2)cc1,7,50*,-2,-4,84*,?
CC(=O)c1cccc(OCc2cc(C(=O)N(C)CCc3ccccn3)no2)c1,2,·,9,-3,28,-1
COCc1cn(CC[C@H]2CC[C@@H](NC(=O)Nc3ccc(Cl)cc3)[C@H](CO)O2)nn1,·,-7,·,·,·,·
COc1ccc(-c2c(C#Cc3ccsc3)c3ccccc3n2C)cc1,12,45*,11,-9,-24,4
CNC[C@H]1Oc2cc(C#CCOC)ccc2S(=O)(=O)N([C@@H](C)CO)C[C@@H]1C,·,0,·,·,·,·
